Bioassay records deposited in PubChem BioAssay by several laboratories.
SUMO1-SIM PPI = alters human SUMO1 binding to SIM partners; P63165; SUMO1 binding to a labelled peptide, TR-FRET, 1 h; inhibition, % at 20 µM; hit rate 0.33% among 360,000; AID 602429; in the data active = inhibition above about 37%
ATG4B inhibitor = blocks human ATG4B protease cleavage of LC3 substrate; ATG4B cleavage of LC3-PLA2, NBD-HPC fluorescence, 1 h; inhibition, % at 8.33 µM; hit rate 0.51% among 340,000; in the data active = inhibition above about 40%
Rin1 Abl inh = blocks binding of human Rin1 to Abl. TR-FRET Rin1/Abl binding, biochemical. hit rate 0.4% among 360,000. AID 588664. inhibition, % at 7.35 µM. P00519+Q13671; in the data active = inhibition above about 5%, passing the limit was not always enough
Neddylation inh = cullin neddylation inhibition | P61081+Q13564 | TR-FRET cullin neddylation, biochemical | inhibition, % at 25 µM | hit rate 0.58% among 360,000 | AID 651699; in the data active = inhibition above about 36%
ATG4B confirm = ATG4B (human) inhibition, single-dose confirmed; inhibition, % at 8.33 µM; ATG4B protease fluorescent substrate cleavage assay; shares compounds with ATG4B inhibitor; hit rate 92% among 320; in the data active = inhibition above about 39%
PLA2 counter = inhibits human PLA2, flagging false ATG4B inhibitors; purified PLA2, NBD-C6-HPC fluorescence, 45 min; hit rate 66% among 1,600; inhibition, % at 8.33 µM; shares compounds with ATG4B inhibitor; in the data active = inhibition above about 50%
Numbers stand for hits; i = inactive; nt = no result shown. The list is not random: actives were taken first. Their share in the collection is about 1.7%.

SMILES	SUMO1-SIM PPI	ATG4B inhibitor	Rin1 Abl inh	Neddylation inh	others
CC[N+](CC)(CC#CCO)CC#Cc1ccccc1	i	i	i	i
C=CCC1(CC)C(=O)NC(=S)NC1=O	42.1	i	i	i
O=[N+]([O-])NC1=NCN(Cc2ccco2)CN1Cc1ccco1	i	i	i	i
CC1(C)C2([N+](=O)[O-])CN3CN(C2)CC1([N+](=O)[O-])C3	38.6	i	i	i
CCOc1ccc(N2C(=O)/C(=C\c3cccs3)C(=O)NC2=S)cc1	nt	i	nt	nt
COc1ccc(CNC(=O)CCC(=O)N2C[C@H]3C[C@H](C2)c2cccc(=O)n2C3)cc1OC	i	i	i	i
Cc1ccc(-c2cc(-c3ccc(C)cc3)[n+](-c3ccccc3)c(-c3ccc(C)cc3)c2)cc1	i	i	i	44.7
CN(C)[C@@H]1C(=O)C(C(N)=O)=C(O)[C@@]2(O)C(=O)C3=C(O)c4c(O)ccc(Cl)c4[C@@](C)(O)C3C[C@@H]12 (stereo partly specified)	i	80	i	i	ATG4B confirm=47;PLA2 counter=i
CCC(C)c1cnc(CC(C)C)c(=O)n1O (stereo unspecified)	i	nt	i	i
COc1ccccc1NC(=O)COC(=O)c1cn(C)c2ccccc12	i	i	i	i
CNCC(O)c1ccc(O)cc1 (stereo unspecified)	i	i	i	i
CCN(CC)P(=O)(NC(=O)C(Cl)(Cl)Cl)N(CC)CC.[Cl-].[Cl-].[Cl-].[Nd+3]	106.7	i	i	i
COc1ccc(-c2cc(=Nc3cccc(C(=O)O)c3)c3cc(C)ccc3o2)cc1	i	60.8	i	nt	PLA2 counter=76.1
Cc1cc2c(C(C)C)c(O)c(O)c(C=O)c2c(O)c1-c1c(C)cc2c(C(C)C)c(O)c(O)c(C=O)c2c1O	57.9	nt	15.6	i
Cc1ccc(-c2nn(Cc3ccccc3)cc2C=O)cc1C	i	61.3	i	i	PLA2 counter=77.7
Cc1ccc(CN2C3CCCC2CC(NC(=S)NCc2ccccc2)C3)cc1 (stereo unspecified)	i	43.1	i	i	ATG4B confirm=67.3;PLA2 counter=i
COc1ccc(OC)c(N2C(=O)NC(=O)/C(=C\c3ccc([N+](=O)[O-])s3)C2=O)c1	48.0	i	i	i
CCOC(=O)CNC(=O)N1Cc2ccc(Br)cc2-n2nncc2C1	i	nt	i	i
COC(=O)C1=C(c2ccc(OC)c(OC)c2)C[C@@H]2CC[C@H]1N2C(=O)NCCOc1ccc(OC)cc1	i	i	i	i
Cc1nc2ccccc2c(=O)n1/N=C/c1cc(Br)cc(Br)c1O	i	i	i	72.0
CCN(CC)C(=O)c1ccc2c(c1)C1C=CCC1C(C(=O)O)N2 (stereo unspecified)	44.9	i	i	i
CC(=O)Nc1ccc(N=Cc2c(O)n(Cc3ccco3)c(=O)[nH]c2=O)cc1	55.2	i	i	i
CC1(C)C2([N+](=O)[O-])CNCC1([N+](=O)[O-])CNC2	i	i	i	i
Cc1ccc(N2C(=O)NC(=O)/C(=C/c3ccoc3)C2=O)cc1	102.0	i	i	98.1
CCCCn1nnnc1C(CCSC)N1CCC2(CC1)C(=O)NCN2c1ccccc1 (stereo unspecified)	i	nt	i	i
SMILES	SUMO1-SIM PPI	ATG4B inhibitor	Rin1 Abl inh	Neddylation inh	others
COc1ccc(N=Nc2c(O)[nH]c(=S)[nH]c2=O)cc1	i	i	i	i
C=C1C(=O)OC2CC3(C)OC3CCC(C)=CC(OC(C)=O)C12 (stereo unspecified)	i	i	i	i
Cc1c(Br)c(=O)oc2cc(OCC(=O)N3C[C@H]4C[C@@H](C3)c3cccc(=O)n3C4)ccc12	i	i	i	i
CCC(=O)N1N=C2C3CCN(CC3)C2C1c1ccc(C)cc1 (stereo unspecified)	i	i	i	i
COC(=O)C1=C(c2cc3ccccc3o2)C[C@@H]2CC[C@H]1N2C(=O)NCc1ccco1	i	i	i	i
Cn1cccc1/C=C1/C(=O)NC(=S)N(Cc2ccc(F)cc2)C1=O	64.1	i	i	i
CCCCN1C(=O)/C(=C/C=C/c2ccco2)C(=O)NC1=S	i	43.7	i	i
Cc1ccc(Cn2cc(C=O)c(-c3ccc(F)cc3)n2)cc1	i	i	i	i
CCOc1ccc(N2C(=O)/C(=C/c3ccco3)C(=O)NC2=S)cc1	114.4	80.8	i	i
O=C1C=C(N2CC2)c2ccccc2C1=O	65.0	nt	i	i
O=C1NC(=O)C(=Cc2cc3c(cc2[N+](=O)[O-])OCO3)C(=O)N1	i	i	i	i
O=c1c2ccccc2nc(/C=C/c2ccccc2)n1-c1ccccc1O	i	61.6	i	i	PLA2 counter=70.0
O=C(O)c1ccc2c(c1)C1C(Cl)C(Sc3ccccc3[N+](=O)[O-])CC1C(c1cccc([N+](=O)[O-])c1)N2 (stereo unspecified)	46.0	48.2	i	i
Nc1ncc2[nH]cnc2n1	i	i	i	i
O=C(O)c1cccc2c1NC(c1cccc([N+](=O)[O-])c1)C1CC(Sc3ccccc3[N+](=O)[O-])C(Cl)C21 (stereo unspecified)	40.8	88.5	i	i
CSc1nc(N)c(N=Nc2ccc([As](=O)(O)O)cc2)c(=O)[nH]1	39.2	i	i	i
COc1cc(OC)c(C=O)c(OC(=O)N(C)C)c1	i	i	i	i
O=P1(c2ccccc2)CC=CC1	i	nt	i	i
CCCCn1c(NS(=O)(=O)c2ccccc2)c(C(=O)OCC)c2nc3ccccc3nc21	49.4	i	i	i
CC(C)CCNC(=O)c1c(N)n(CC2CCCO2)c2nc3ccccc3nc12 (stereo unspecified)	i	i	i	nt
Cc1ccc2c(c1Cl)NC(C(=O)O)C1CC(Sc3ccccc3[N+](=O)[O-])C(Cl)C21 (stereo unspecified)	i	i	i	i
CCOC(=O)c1c(-n2c(C)cc(C=C3C(=O)NC(=O)NC3=O)c2C)sc2c1CCCC2	i	i	i	i
Clc1ccccc1CN1CCN(c2ccccc2Cl)CC1	i	46.2	i	i	ATG4B confirm=69.6;PLA2 counter=i
Cc1cccc(N2C(=O)NC(=O)/C(=C/c3cc4c(cc3[N+](=O)[O-])OCO4)C2=O)c1	i	i	i	49.4
Cc1cc(OCC(=O)NC(Cc2ccc(Cl)cc2)C(=O)O)c2c3c(c(=O)oc2c1)CCCC3 (stereo unspecified)	i	45.0	i	nt	PLA2 counter=72.0
SMILES	SUMO1-SIM PPI	ATG4B inhibitor	Rin1 Abl inh	Neddylation inh	others
CCCC1(CC(C)C)C(=O)NC(=S)NC1=O	i	i	i	i
COC(=O)C1=C(c2cc3ccccc3o2)C[C@@H]2CC[C@H]1N2C(=O)N1CCC(C)CC1	i	i	i	i
C=C1C(=O)O[C@@H]2C[C@@H](C)[C@H]3C=CC(=O)[C@]3(O)C[C@@H]12	52.5	i	i	i
C[C@@H]1C2C[C@@]34COC(=O)C3=CC=C[C@H]4[C@@]13C[C@H](c1ccoc1)O[C@@H]3O2	nt	i	nt	nt
C[n+]1c(-c2ccccc2)c2cc(N)ccc2c2ccc(N)cc21	45.7	i	i	i
CC1C(=O)CC2(C(C)C)CC12 (stereo unspecified)	i	nt	i	i
Cc1ccc(-c2nn(Cc3ccccc3)cc2C=O)cc1	i	48.0	i	i	PLA2 counter=58.8
CCOC(=O)C1=C(C)N(C)C2(C)CC1c1ccccc1O2 (stereo unspecified)	i	48.3	i	i	PLA2 counter=i
